Only some compounds are listed: those with a hit (about 21% of all), similar ones and a draw of the others.
Pf growth 96h: Primary qHTS for delayed death inhibitors of the malarial parasite plastid, 96 hour incubation; Potency, µM (top dose mostly 28.7 µM), without a hit: top-dose activity change, negative = inhibition, most hits filed as inhibitors; P. falciparum luciferase reporter growth, 96 h; 320,000 tested, 6.9% active; note: potency is the fitted concentration of half-maximal effect; % is set by controls: 0 for no effect and ±100 for the full control effect
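Infected RBCs, 2% Hct / 0.05% parasitemia final; luciferase-reporter P. falciparum; cpd 96 h, 37 C, 5% CO2; luciferase detection reagent; luminescence.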
Sm TGR block: qHTS Assay for the Inhibitors of Schistosoma Mansoni Peroxiredoxins | AID 485364, 2010 | Schistosoma mansoni thioredoxin glutathione reductase (TGR), Q962Y6 | purified TGR, DTNB reduction, TNB absorbance 405 nm | Potency, µM (highest dose often 114 µM), for inactives: at the top dose activity change, negative = inhibition, usual class: inhibitors | 360,000 tested, 3% active; note: potency is the fitted concentration of half-maximal effect; % is set by controls: 0 for no effect and ±100 for the full control effect; nearly all actives have a fitted effect of over 60% in size
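First, TGR (20 nM dispensed) and NADPH were mixed with compound. Second, a 15 min room-temperature incubation followed. Third, further NADPH and then DTNB were added to start the reaction. Finally, TNB absorbance was monitored kinetically.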
Cycloheximide cs: Cycloheximide Counterscreen for Small Molecule Inhibitors of Shiga Toxin | cell reporter, cycloheximide protein synthesis inhibition counterscreen | max response, % | 300,000 tested, 12% active | AID 2314, 2010; in the data active = max response mostly above about 13%, no sharp cut-off; inactive = mostly below about 14%; note: read at 38.3 µM for the half of the compounds with a filed dose; 0% is about no effect
NS1 inh: qHTS Assay for Inhibitors of Influenza NS1 Protein Function; Potency, µM (series often up to 46.1 µM), inactives show at the highest dose activity, positive = more growth; 270,000 tested, 0.4% active; calls by dose curve; note: potency is the fitted concentration of half-maximal effect; actives are rising curves; nearly all actives have a fitted effect of over 50% in size
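Recovery from NS1-induced slow growth read by OD600 in budding yeast switched to galactose assay medium (pH 6.0, -URA) at 1:100 dilution. Compound 23 nl per well; the matching strain lacking NS1 serves as control.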
Shiga toxin inh: A qHTS for Small Molecule Inhibitors of Shiga Toxin; 290,000 tested, 9.2% active; inhibition, % at 38.7 µM; Vero cells, Shiga toxin protein synthesis inhibition reporter; in the data active = inhibition mostly above about 28%, no sharp cut-off; inactive = mostly below about 43%; note: 0% is about no effect
Pf growth 48h: Primary qHTS for delayed death inhibitors of the malarial parasite plastid, 48 hour incubation. P. falciparum luciferase growth in erythrocytes, 48 h. Potency, µM (doses to about 28.7 µM), for inactives: at the highest dose activity change, negative = inhibition, actives largely listed as inhibitors. 310,000 tested, 5.9% active. AID 504832, 2011; note: potency is the fitted concentration of half-maximal effect; % is set by controls: 0 for no effect and ±100 for the full control effect
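A one-generation exposure of luciferase-tagged malaria parasites in RPMI 1640/Albumax erythrocyte culture, 37 C and 5% CO2. Inhibition is inferred from decreased luminescence after adding detection reagent.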
The depositor's hits bear a star; ? = inconclusive; / = not tested or not shown; [ ] = remark or other dose. Unless noted, calls come from the whole dose curve; as a rule, active = well fitted curve in the direction sought with a large enough effect; inconclusive = small, poorly fitted or top-dose-only effect, or another doubt; inactive = no such curve, though single readings can be large; an effect the other way counts as inactive or inconclusive.

SMILES	Pf growth 96h	Sm TGR block	Cycloheximide cs	NS1 inh	Shiga toxin inh	Pf growth 48h
O=C(NC(=S)NC1CCCCC1)c1ccccc1	?	1µM*	48.0*	-22.8%	99.5*	?
COc1cccc(-c2nc(C(=O)NCCCN3CCOCC3)cc3c2[nH]c2ccccc23)c1	8.28µM*	0.5%	0.9	-9.5%	1.0	13.1µM*
CCC(=O)NC(=S)Nc1cccc(NC(=O)CC)c1	0.0%	4.8%	-2.6	-10.0%	8.7	-3.0%
CN(Cc1cnn(C)c1)C(=O)CC1C(=O)NCCN1Cc1cccc(Oc2ccccc2)c1 (stereo not given)	-1.6%	39.8µM*	0.5	0.8%	-1.6	-11.0%
COc1ccc(CNC(=O)COC(=O)c2cc(-c3ccc(Cl)s3)nc3ccccc23)cc1	/	0.7%	11.1	7.4%	25.2	-4.6%
O=S(=O)(c1ccccc1)c1nc(-c2ccc(Cl)cc2)oc1NCCCN1CCOCC1	?	?	/	/	/	5.4%
Cc1ccc(C)c(OCC(=O)N2CCN(Cc3ccc4c(c3)OCO4)CC2)c1	4.4%	56.2µM*	-4.8	3.5%	-14.2	27.8%
Fc1ccc(C2=CC(c3ccc(Br)o3)n3ncnc3N2)cc1 (stereo not given)	37.1%	20µM*	-0.5	-12.0%	-4.8	-7.3%
COc1cccc(-n2c(SCC(=O)N3CCOCC3)nnc2-c2c[nH]c3ccccc23)c1	10.4µM*	-23.5%	-6.9	-1.5%	-19.9	/
CNC(=S)NN(c1ccccc1)c1ccccc1	-6.1%	-20.0%	-3.1	18.4%	-7.6	8.4%
Cc1cc(NC(=O)c2nn(C)c(C)c2Br)no1	190.6%	5.0%	44.7*	-6.5%	80.9*	171.5%
O=C(COc1ccc(S(=O)(=O)NC2CCCCC2)cc1)NCc1ccccn1	4.15µM*	5.1%	0.5	-6.1%	-8.6	0.8%
O=C(Nc1cccc(Br)c1)c1ccc(OC2CSC2)cc1	?	4.4%	42.9*	/	147.4*	368.3%
N#Cc1ccc(/C=C/C(=O)c2ccccc2)cc1	-20.2%	8.91µM*	20.4*	-37.3%	46.8*	10.9%
COc1cccc(-c2noc(-c3cccs3)n2)c1	/	9.2%	39.0*	-1.7%	53.6*	328.0%
Cc1cc(C)c2c(CC(=O)Nc3ccc(S(=O)(=O)Nc4nc(C)cc(C)n4)cc3)coc2c1	/	-2.4%	/	/	/	/
COc1cccc2cc(C(=O)Nc3ccc(CC(=O)O)cc3)c(=O)oc12	/	-6.2%	/	/	/	/
O=C(COc1ccc2c(-c3ccccc3)cc(=O)oc2c1)N[C@H](Cc1c[nH]c2ccccc12)C(=O)O	91.0%	-2.1%	0.4	11.1%	-4.1	60.8%
COC(=O)c1ccc(COC(=O)CCNS(=O)(=O)c2ccc(C)c(C)c2)cc1	10.7%	2.1%	/	/	/	-10.5%
COc1ccc(Nc2ncnc3c2cnn3-c2ccc(C)cc2)cc1Cl	/	5.9%	/	/	/	/
O=c1[nH]c2ccccc2nc1/C=C/c1ccc(O)cc1	-0.3%	4.0%	41.9*	0.9%	69.7*	?
COc1cccc(-c2nn(C)c3sc(C(=O)NCCc4cccc(C)c4)cc23)c1	/	-1.8%	/	/	/	/
CC(=O)Nc1ccc(NC(=O)c2cccc(S(=O)(=O)N(C)C3CCCCC3)c2)cc1	?	-0.4%	/	/	/	7.38µM*
O=C(COC(=O)c1ccc(O)cc1O)Nc1cccc2ccccc12	-9.7%	-0.1%	/	/	/	-26.1%
COc1ccc2c(c1OC)CN1CCc3cc4c(cc3[C@@H]1[C@@H]2O)OCO4	9.28µM*	-3.2%	-3.1	12.9%	-14.8	?
SMILES	Pf growth 96h	Sm TGR block	Cycloheximide cs	NS1 inh	Shiga toxin inh	Pf growth 48h
Cc1cc(=O)oc(C)c1C(=O)NCC(C)C	4.0%	0.0%	11.2	4.4%	4.3	14.4%
Cc1ccc(C)c(Oc2coc3cc(OCC(=O)Nc4ccccc4C(C)C)ccc3c2=O)c1	7.38µM*	-5.9%	-2.7	29.8%	-7.7	13.1µM*
Cc1cc(C(C)(C)C)oc1C(=O)N(CC(=O)NC1CCCC1)Cc1ccccc1Cl	9.28µM*	-1.9%	6.0	-1.1%	1.2	?
CCNC(=O)c1c(C)oc2ncn(C)c(=O)c12	/	-5.5%	/	/	/	/
O=C(NCCc1cn2ccccc2n1)c1ccccc1F	11.4%	4.4%	-2.5	5.5%	13.7	44.9%
Fc1ccc(NC2=NCCS2)cc1Cl	-12.6%	-18.7%	-0.3	-43.2%	5.6	11.2%
CC1CN(c2cnn(C(C)C)c(=O)c2Cl)CC(C)O1 (stereo not given)	18.4%	-29.1%	2.8	3.1%	6.6	37.2%
CC(C)Cc1nnc(NC(=O)CSc2nc(O)c(-c3ccccc3)c(=O)[nH]2)s1	?	1.9%	-4.1	/	30.8	12.2%
Cc1cc(NC(=O)c2cc(-c3cccc(Cl)c3)on2)nn1Cc1ccc(Cl)cc1	/	1.2%	/	/	/	/
CCOc1ccc(NC(=O)NCCCCc2ccccc2)cc1	4.0%	-6.2%	-0.3	4.5%	13.2	4.1%
CNC(=S)N1CCn2cccc2C1c1ccc(F)cc1 (stereo not given)	?	35.5µM*	16.2	-3.0%	-17.6	-14.2%
CC(=O)Nc1ccc(SCC(=O)c2cc(C)n(C)c2C)cc1	141.9%	-16.6%	10.4	-4.7%	29.4	/
CC(=O)Nc1ccc(C(=O)Nc2cc(C)on2)cc1	17.5%	1.1%	32.3*	-1.0%	43.8*	63.0%
CCc1ccccc1NC(=O)Cn1c(=O)n(CCc2ccccc2)c(=O)c2sc3ccccc3c21	/	-5.0%	/	/	/	/
CCCCNC(=S)Nc1ccc(C(F)(F)F)cc1	?	-16.3%	18.9*	/	30.4*	?
O=C(COC(=O)c1cc(-c2cccs2)nc2ccccc12)NCc1ccco1	9.0%	39.8µM*	29.1*	1.9%	90.4*	5.3%
Fc1ccccc1/C=N/Nc1ccc(Cl)nn1	45.0%	1.9%	10.1	-2.5%	37.7*	/
Cc1cccc(N2CCN(C(=O)CCCn3c(=O)[nH]c4ccsc4c3=O)CC2C)c1 (stereo not given)	-10.2%	-13.3%	-8.1	-16.0%	-1.2	?
CCCN1CC=C2C(C#N)=C(N)C(C#N)(C#N)C(c3cccc(OC)c3OC)C2C1 (stereo not given)	/	?	12.6	10.2%	-3.3	?
CCCCCOc1ccc(Br)cc1/C(C)=N/NC1=NCCN1	?	-19.4%	-5.3	1.1%	-10.0	5.22µM*
CC1CCN(CC#CCOc2ccc(Cl)cc2)CC1	?	?	9.5	2.0%	/	-3.8%
CCCSc1ncc(Cl)c(C(=O)Nc2ccc(S(=O)(=O)N3CC(C)OC(C)C3)cc2)n1 (stereo not given)	?	-3.4%	8.1	?	3.3	/
CCOc1cccc2cc(-c3nc(-c4ccc(Cl)cc4)c(C)s3)c(=O)oc12	/	3.9%	/	/	/	/

Assay outcomes from PubChem.
